From PubChem BioAssay AID492950 (Southern Research Specialized Biocontainment Screening …, 2010)
Results with a measured potency or affinity are listed apart. Calls of active or inactive are those of the source. The rule behind the calls is not given here.

Experiment: mammalian cell cytotoxicity, dose response, cytotoxicity control (AID 492950)
Details: cytotoxicity counter-screen; series mostly up to 40 µM
In the case of `CCOc1ccccc1C1C(C#N)=C(N)Nc2onc(-c3ccccc3)c21` (stereo not given), the outcome is reported as “inactive”. In the case of `C/C(=N\NC(=O)c1ccncc1)c1cc2ccccc2oc1=O`, the outcome is reported as “inactive”. In the case of `CCC(C)[C@@H](NC(=O)OC(C)(C)C)c1nnc(S(=O)(=O)Cc2cccc(C)c2)o1` (stereo not given in full), the outcome is reported as “inactive”. In the case of `N#CC1=C(N)Oc2n[nH]c(-c3cccs3)c2C1c1ccccc1C(=O)O` (stereo not given), the outcome is reported as “inactive”. With `O=c1cc(-c2ccc(Br)cc2)[nH][nH]1` the outcome was “inactive”. With `Cc1cc(-c2[nH]nc3c2C(c2ccsc2)C(C#N)=C(N)O3)c(C)s1` (stereo not given) the outcome was “inactive”. With `COc1ccc(-c2[nH]nc3c2C(c2ccoc2)C(C#N)=C(N)O3)cc1` (stereo not given) the outcome was “inactive”. With `Cc1cc(-c2[nH]nc3c2C(c2ccc(Cl)cc2)C(C#N)=C(N)O3)c(C)s1` (stereo not given) the outcome was “inactive”. In the case of `O=C(Cc1cc(=O)[nH][nH]1)N/N=C/c1c(F)cccc1Cl`, the outcome is reported as “inactive”. In the case of `O=C(Cc1cc(=O)[nH][nH]1)N/N=C/C(Cl)=C/c1ccccc1`, the outcome is reported as “inactive”. With `O=C1CC(CSc2ccc(Cl)cc2)=NN1` the outcome was “inactive”. With `Cc1ccc(-c2[nH]nc3c2C(c2ccc(OC(=O)N4CCOCC4)cc2)C(C#N)=C(N)O3)cc1` (stereo not given) the outcome was “inactive”. In the case of `Cc1nn(C)c(C)c1C1C(C#N)=C(N)Oc2n[nH]c(C)c21` (stereo not given), the outcome is reported as “inactive”. With `N#CC1=C(N)Oc2n[nH]c(-c3cccs3)c2C1c1ccsc1` (stereo not given) the outcome was “inactive”. In the case of `O=C(Cc1cc(=O)[nH][nH]1)N/N=C/c1ccccc1Cl`, the outcome is reported as “inactive”. In the case of `O=C(Cc1cc(=O)[nH][nH]1)N/N=C/c1cccc(Cl)c1Cl`, the outcome is reported as “inactive”. For `CC(=O)N(C1CC(C)C(C#N)(C#N)C1(C#N)C#N)N(C)C` (stereo not given), the outcome was “inactive”. In the case of `CCOC(=O)C/C(C)=N/NC(=O)COc1ccccc1C`, the outcome is reported as “inactive”. For `Cc1ccsc1/C=N/NC(=O)Cc1cc(=O)[nH][nH]1`, the outcome was “inactive”. With `C/C(=N\NC(=O)Cc1cc(=O)[nH][nH]1)c1cccc([N+](=O)[O-])c1` the outcome was “inactive”. In the case of `Fc1ccc(Oc2nc(-c3ccccc3)nnc2C(F)(F)F)cc1`, the outcome is reported as “inactive”. For `CSCCC1C(C#N)=C(N)Oc2n[nH]c(-c3cccs3)c21` (stereo not given), the outcome was “inactive”. In the case of `O=C(Cc1cc(=O)[nH][nH]1)N/N=C/C=C/c1ccccc1`, the outcome is reported as “inactive”. For `CC(=O)N1CCC2(CC1)C(C#N)=C(N)Oc1n[nH]c(CSc3ccc(C)cc3)c12`, the outcome was “inactive”. With `CCCCCCOC(=O)c1ccc(OC(=O)c2cccnc2)cc1` the outcome was “inactive”. With `Cc1ccc(-n2nnc3c(SCC(=O)NCC4CCCO4)ncnc32)cc1` (stereo not given) the outcome was “inactive”. With `N#CC1=C(N)Oc2n[nH]c(-c3cccs3)c2C1c1cccs1` (stereo not given) the outcome was “inactive”. For `CCOc1cc(C2C(C#N)=C(N)Oc3n[nH]c(-c4ccccc4)c32)ccc1O` (stereo not given), the outcome was “inactive”. With `COc1ccc(/C=C2/C(=O)N(c3ccccc3)N=C2C)cc1OC` the outcome was “inactive”. For `COc1ccc(/C=C2/C(=O)N(c3ccccc3)N=C2C)c(OC)c1`, the outcome was “inactive”.
